Screening results from PubChem.
DAX1 inh-1 = DAX1 (NR0B1) inhibitors on StAR promoter, primary screen, cell-based, luminescence, SF-1 (NR5A1), full-length DAX-1. HEK293T StAR-luciferase reporter, SF-1/DAX-1 repression relief. inhibition, % at 6.8 µM. 370,000 tested, 1.1% active. AID 652010, 2013;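 active means inhibition above the mean over all tested compounds plus 3 SD, cut at about 3.6% in these data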;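 further: 0% = DAX-1 cells with DMSO and 100% = cells lacking DAX-1 with DMSO; higher inhibition means more luminescence from relief of DAX-1 repression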
DAX1 inh-2 = DAX1 (NR0B1) inhibitors, primary screen, cell-based, HEK293, Gal4-DAX1, luciferase luminescence | HEK293 Gal4-DAX1 luciferase reporter | inhibition, % at 6.75 µM | Nuclear receptor subfamily 0 group B member 1 (Homo sapiens), P51843 | 340,000 tested, 0.99% active;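 active means inhibition above the mean over all tested compounds plus 3 SD, cut at about 4.2% in these data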;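 further: 0% = DAX1-transfected cells with DMSO and 100% = empty-vector control cells with DMSO; inhibition shows as a rise in luminescence from relieved DAX1 repression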
Target sequence (P51843 207-470 limits assumed): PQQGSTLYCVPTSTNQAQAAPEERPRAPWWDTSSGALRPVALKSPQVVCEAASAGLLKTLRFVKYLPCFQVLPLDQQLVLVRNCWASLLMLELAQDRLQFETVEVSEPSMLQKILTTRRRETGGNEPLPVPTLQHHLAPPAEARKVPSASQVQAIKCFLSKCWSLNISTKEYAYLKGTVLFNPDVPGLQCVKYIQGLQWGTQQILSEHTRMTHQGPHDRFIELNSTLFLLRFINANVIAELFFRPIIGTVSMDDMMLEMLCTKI
ssDAF12 agonist = S. stercoralis DAF-12 nuclear receptor activators, primary screen, cell-based, luminescence, HEK293, GRIP1 co-expression, lit1-tk-luc; Nuclear hormone receptor DAF-12 (Strongyloides stercoralis); HEK293 ssDAF-12/GRIP1 lit1-tk-luc reporter; % of 3 µM dafachronic acid response; activation, % at 6.8 µM; 370,000 tested, 1% active;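 active means activation above the mean over all tested compounds plus 3 SD, cut at about 0.9% in these data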;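 further: 0% = DMSO-only wells and 100% = 3 µM delta7-dafachronic acid wells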
hgDAF-12 ag = H. glycines DAF-12 receptor agonists, primary screen, cell-based, luminescence, HEK293, GAL4 fusion, UAS-luciferase; HEK293 GAL4-hgDAF12 UAS-luciferase reporter, agonist luminescence; normalized to butyrate control; 370,000 tested, 1.8% active; activation, % at 6.8 µM;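 active means activation above a cutoff set at the mean of all screened compounds plus 3 SD, cut at about 10% in these data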;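 further: 0% = DMSO wells and 100% = sodium butyrate wells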
hcDAF-12 act = H. contortus DAF-12 nuclear receptor activators, primary screen, cell-based, luminescence, HEK293, lit1-tk-luc reporter | HEK293 hcDAF-12 lit1-tk-luc reporter; 0% DMSO, 100% Δ7-dafachronic acid | activation, % at 6.8 µM | 370,000 tested, 1.4% active;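 active means activation above the mean of all tested compounds plus 3 SD, cut at about 5.5% in these data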;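 further: 100% = response to 3 µM Δ7-dafachronic acid high control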
LXRb hcDAF ctr = LXR agonists, Gal4 luciferase reporter, confirmation, counter-screen for hcDAF-12 agonist project, cell-based, luminescence, HEK293, H. contortus campaign; shares compounds with hcDAF-12 act; HEK293 Gal4-LXR tk-luc reporter, 24 h; normalized: DMSO 0%, positive control 100%; activation, % at 6.8 µM; 3,400 tested, under 10 active; AID 743027, 2013;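 active means mean percent activation of the reporter above a cutoff set as the average over tested compounds plus their standard deviation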
Target sequence (P55055 whole entry, looked up, the tested form may be a part): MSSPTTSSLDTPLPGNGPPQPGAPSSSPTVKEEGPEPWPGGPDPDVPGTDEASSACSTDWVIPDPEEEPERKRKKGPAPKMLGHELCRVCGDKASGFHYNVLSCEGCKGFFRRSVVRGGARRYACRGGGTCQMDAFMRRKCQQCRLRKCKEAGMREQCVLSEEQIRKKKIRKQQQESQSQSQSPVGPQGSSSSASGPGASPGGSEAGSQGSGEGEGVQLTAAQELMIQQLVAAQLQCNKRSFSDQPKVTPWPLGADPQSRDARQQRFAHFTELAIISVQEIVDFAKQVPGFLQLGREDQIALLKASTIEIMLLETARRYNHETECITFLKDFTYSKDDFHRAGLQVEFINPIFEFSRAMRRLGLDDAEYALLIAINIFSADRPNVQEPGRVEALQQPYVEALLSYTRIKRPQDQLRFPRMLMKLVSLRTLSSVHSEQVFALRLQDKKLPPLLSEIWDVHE
hcDAF12 ag = H. contortus DAF-12 receptor agonists, confirmation, cell-based, luminescence, HEK293, lit1-tk-luc, triplicate. shares compounds with hcDAF-12 act. HEK293 hcDAF-12 lit1-tk-luc reporter; % of Δ7-dafachronic acid response. 3,400 tested, 61% active. activation, % at 6.8 µM;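 active means mean activation across triplicate tests above the threshold derived from the earlier primary screen, cut at about 5.5% in these data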;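 further: 0% = DMSO only wells and 100% = 3 µM Δ7-dafachronic acid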
hgDAF12 conf = H. glycines DAF-12 receptor agonists, confirmation, cell-based, luminescence, HEK293, GAL4-LBD fusion; shares compounds with hgDAF-12 ag; HEK293 GAL4-hgDAF12 luciferase reporter, agonist mode; percent of butyrate response; activation, % at 6.8 µM; 3,300 tested, 80% active; AID 743050, 2013;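 active means mean activation over triplicate wells above the hit cutoff derived from the earlier primary screen, cut at about 11% in these data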;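 further: 0% = DMSO low control and 100% = 2 mM sodium butyrate high control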
LXRb DAF12 ctr = LXR agonists, Gal4 luciferase reporter, confirmation, counter-screen for hgDAF-12 agonist project, cell-based, luminescence, HEK293, H. glycines campaign; shares compounds with hgDAF-12 ag; 24 h; activation, % at 6.8 µM; 3,300 tested, under 10 active; AID 743051, 2013;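 active means mean activation of the triplicate above a set limit carried over from the primary screen, none filed active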
* marks the source's active call; other numbers are inactive results; nt = not tested or not shown. Compounds with a hit are over-represented: about 4.1% of the library has one in this group of screens.

SMILES | DAX1 inh-1 | DAX1 inh-2 | ssDAF12 agonist | hgDAF-12 ag | hcDAF-12 act | LXRb hcDAF ctr | hcDAF12 ag | hgDAF12 conf | LXRb DAF12 ctr
Cc1ccc(C=NNc2ccc([N+](=O)[O-])cn2)cc1 | 2 | 4.8* | 0 | 18* | 7.4* | 1 | 3 | 13* | 1
CCCC[C@H]1C2CC(OC(=O)Nc3ccccc3)C(C2)[C@H]2CCCCN21 (stereo partly drawn) | 0 | nt | -1 | 0 | -3 | nt | nt | nt | nt
CCOC(=O)N1C(=O)C[C@](Sc2ccc(OC)cc2)(C(=O)N(C)C)[C@H]1c1ccc(OC)cc1 | -2 | nt | -1 | 9 | 0 | nt | nt | nt | nt
CCOC(=O)C1(C(=O)OCC)Cc2c([nH]c3ccccc23)[C@]2(N1)C(=O)N(C)c1ccc(Br)cc12 | -1 | nt | 0 | -1 | 3 | nt | nt | nt | nt
O=[N+]([O-])c1ccc2nc(-c3ccc(Cl)cc3)[nH]c2c1 | 4.1* | 4 | 1.2* | 22* | 9.9* | 1 | 5.9* | 20* | 1
Cc1ccc2nc(-c3ccc(NC(=S)NCC(C)(C)CN(C)C)cc3)sc2c1 | 4.0* | 13* | 0 | 18* | 7.8* | 1 | 4 | 13* | 1
O=C(NCc1cccc(C(F)(F)F)c1)c1ccc2nc([C@H]3C[C@H](O)[C@@H](CO)O3)[nH]c2c1 | 0 | nt | 0 | 1 | 0 | nt | nt | nt | nt
C=Cc1ccc(C(=O)Nc2nnc(-c3cccnc3)s2)cc1 | -1 | nt | -1 | 1 | -4 | nt | nt | nt | nt
Cc1nc(N2CCN(C(=O)COc3ccccc3C)CC2)c2c3c(sc2n1)CCCC3 | nt | nt | -3 | -6 | -7 | nt | nt | nt | nt
COC(=O)[C@]12CCCCC=C1N(Cc1ccccc1)C(=O)[C@H](CC(=O)N1CCN(C(=O)c3ccco3)CC1)C2 | -1 | nt | -2 | -3 | -1 | nt | nt | nt | nt
COc1ccc(S(=O)(=O)Nc2ccccc2OC)cc1NC(=O)c1cc2ccccc2oc1=O | 3 | 2 | 0.9* | 14* | 7.7* | 1 | 4 | 10 | 0
COc1cccc(C(=O)N(CCN2CCOCC2)Cc2ccc(OC)c(OC)c2)c1 | 0 | nt | -1 | 2 | 0 | nt | nt | nt | nt
CCOC(=O)CC[C@H]1CC[C@]2(CCCN(S(C)(=O)=O)C2)O1 | -1 | nt | -1 | 0 | -1 | nt | nt | nt | nt
O=[N+]([O-])c1cccc(-c2csc(Nc3ccccc3)n2)c1 | 0 | 2 | 0.9* | 14* | 6.8* | 1 | 8.0* | 17* | 0
N#Cc1cc2ccccc2nc1SCc1ccccn1 | 4.3* | 2 | 4.7* | 17* | 20* | 1 | 9.2* | 16* | 1
Cc1cc2nn(-c3ccc(F)cc3)nc2cc1N | 4.0* | 3 | 1.4* | 18* | 14* | 2 | 16* | 24* | 1
COC(=O)[C@]12C[C@H](CC(=O)NCc3ccccc3)C(=O)N(Cc3cccc4ccccc34)C1=C[C@H](C1CCCC1)O[C@@H]2C | -1 | nt | -1 | -2 | -2 | nt | nt | nt | nt
Oc1ccc(F)cc1-c1cc(-c2ccc3c(c2)OCCO3)n[nH]1 | 3 | 4.4* | 1.3* | 15* | 8.1* | 1 | 4 | 20* | 1
CCOc1cc(CCNC(=O)c2cc3sccc3n2CC)ccc1OC | -2 | nt | -2 | -1 | -3 | nt | nt | nt | nt
O=C(Nc1ccc(Cl)cc1C(F)(F)F)c1ccccc1Cl | 0 | 0 | -1 | 4 | -3 | nt | nt | nt | nt
Cc1cccc(/C(N)=N/OC(=O)c2cccs2)c1 | 3 | 4 | 1.8* | 15* | 7.9* | 1 | 5.7* | 17* | 1
Cc1cccc2c(N=NC(=O)C(C)n3cnc4ccccc4c3=O)c(O)[nH]c12 (stereo not drawn) | 0 | 0 | -1 | -1 | 0 | nt | nt | nt | nt
C=CCNc1ncnc2c1cnn2-c1ccc(OC)cc1 | 4.3* | 4 | 0.9* | 14* | 6.6* | 2 | 5.8* | 17* | 1
O=C(c1cc(Cl)cc(Cl)c1)N1CCC(Oc2cccnc2)CC1 | 1 | nt | -2 | -1 | -2 | nt | nt | nt | nt
Cc1ccc(-c2onc3ccc(C(=O)O)cc23)cc1 | 4 | -3 | 1.0* | 19* | 9.4* | 1 | 8.7* | 23* | 1
SMILES | DAX1 inh-1 | DAX1 inh-2 | ssDAF12 agonist | hgDAF-12 ag | hcDAF-12 act | LXRb hcDAF ctr | hcDAF12 ag | hgDAF12 conf | LXRb DAF12 ctr
O=C(NCc1ccccc1F)C1CCC(CNS(=O)(=O)c2cccc3cccnc23)CC1 (stereo not drawn) | -1 | nt | -1 | -1 | 0 | nt | nt | nt | nt
O=C(Nc1ccc2cn[nH]c2c1)c1ccccc1F | 3.9* | 2 | 1 | 14* | 7.8* | 1 | 5 | 16* | 1
N#CCCN(Cc1cccnc1)C(=S)Nc1ccccc1Cl | 0 | -1 | -1 | -2 | 1 | nt | nt | nt | nt
c1ccc(-c2ccc(-c3ccccc3)[nH]2)cc1 | 3 | 3 | 0 | 19* | 6.8* | 1 | 3 | 15* | 0
Cn1c(NCc2c[nH]c3ccccc23)nc2ccccc21 | 2 | 2 | 1.7* | 16* | 16* | 1 | 15* | 25* | 1
COc1ccc(Cc2nc3ccc(C(=O)N4CCCC4)cc3o2)cc1OC | -1 | -1 | -1 | -1 | -1 | nt | nt | nt | nt
CCNC(=S)/N=C(\N)Nc1nc(C)c2cc(C)ccc2n1 | 4.3* | 4.6* | 0 | 14* | 6.6* | 1 | 7.6* | 13* | 0
